Data: the supplement of paper PMC9135407
Structures can show the parent of a compound that is named as a salt.

system: primary human hepatic stellate cells (donor 1); assay: ACTA2 mRNA fold change vs DMSO (normalised to PSMB2); higher = more ACTA2 expression; settings: 48 h
Protocol: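 Secondary qRT-PCR screen in primary human HSCs (donor 1), 384-well plates, with compounds dispensed in quadruplicate and incubated for 48 h. Cells-to-CT lysates were used for multiplexed TaqMan qPCR of ACTA2 or COL1A1 with PSMB2 as reference. Fold changes versus DMSO come from a linear model (Ct_gene ~ Ct_PSMB2 + plate + chemical). A hit is defined as COL1A1 and ACTA2 FC <0.5 (FDR <0.05) with PSMB2 between 0.2 and 2.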

Going from `CCC/C=C\C=C/C(=O)N[C@@H](CC(N)=O)C(=O)NC(CC(N)=O)C(=O)N[C@@H](C(=O)N[C@H](CCCN)C(=O)N[C@@H](C(=O)N[C@@H](C(=O)N[C@@H](C(=O)N[C@H](C(=O)N[C@@H](Cc1ccccc1)C(=O)N[C@H](CCCN)C(=O)NC(C(=O)N[C@H](C(=O)NC(C(=O)NCC(=O)N[C@@H](CC(C)C)C(=O)N[C@H](C)C(=O)NC(C(=O)O)C1CCC(O)C(Cl)C1)C1CCC(O)CC1)[C@H](C)O)C1CCC(O)CC1)[C@H](C)O)C1CCC(O)CC1)C1CCC(O)CC1)[C@H](C)O)C1CCC(O)CC1` (stereo not given in full) (33.3333 µM) to `C[C@H]1O[C@@H](O[C@H]2[C@@H](O)C[C@H](O[C@H]3[C@@H](O)C[C@H](O[C@H]4CC[C@@]5(C)[C@H](CC[C@@H]6[C@@H]5C[C@@H](O)[C@]5(C)[C@@H](C7=CC(=O)OC7)CC[C@]65O)C4)O[C@@H]3C)O[C@@H]2C)C[C@H](O)[C@@H]1O` [Digoxin] (33.3333 µM), the “ACTA2 mRNA fold change” value falls from 0.502 to 0.0126.

First: C#CC1(O)CC[C@H]2[C@@H]3CCC4=CC(=O)CC[C@@H]4[C@H]3CC[C@@]21CC (stereo not given in full) [Norgestrel] (21.3333 µM)
Second: NC[C@@H]1O[C@H](C23CC4CC(CC(C4)C2)C3)Cc2c1ccc(O)c2O (33.3333 µM)
The “ACTA2 mRNA fold change” value of the first is higher: 0.714 for the first, 0.309 for the second.

Compared with `CC(/C=C/C(=O)NO)=C\[C@@H](C)C(=O)c1ccc(N(C)C)cc1` [Trichostatin A] (3.33333 µM), `Cc1ccc(-c2ccc3c(ccc4sc5c(c43)NC[C@@H](C)NC5=O)n2)cn1` (33.3333 µM) is higher in “ACTA2 mRNA fold change” value: 0.0381 for the first, 1.65 for the second.

Compared with `O=C(Nc1cc(C(F)(F)F)cc(C(F)(F)F)c1)c1cc(Cl)ccc1O` (33.3333 µM), `CN1CCC(CNc2ccc3ncc(-c4cccc(OC(F)(F)F)c4)n3n2)CC1` (6.66667 µM) is higher in “ACTA2 mRNA fold change” value: 0.0138 for the first, 1.23 for the second.

Compared with `CCN(CC)CC#CCOC(=O)C(O)(c1ccccc1)C1CCCCC1` (stereo not given) [Oxybutynin chloride] (16.9333 µM), `Cc1ccc2c(c1)c1c3n2CCNC3CCC1` (stereo not given) [Pirlindole mesylate] (20.6667 µM) is lower in “ACTA2 mRNA fold change” value: 1.09 for the first, 0.712 for the second.
